SMILES strings stand for the structures. Compounds without any hit were thinned out: in the full panel of roughly 83,000, 20% have a hit.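 The endpoint reported here, percent growth, reads 100 for growth as untreated, 0 for no net growth and -100 for all cells dead.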 A number with no mark means an inactive call. Active and inactive are the calls of the source. The calls were made as follows: active = growth percent below 10; inactive = the rest.

Among the test systems are T-47D breast; BT-549 breast; MDA-MB-435 melanoma; SW-620 colon; MCF7 breast; HCT-116 colon; HCC-2998 colon; KM12 colon.
Assay in all cases: NCI-60 one-dose screen, 48 h (100 = growth as untreated, 0 = no growth, -100 = all killed)
Common to all, as to conditions: 10 µM unless noted

Consider `COc1c(C2CC(=O)Nc3c2c(C)nn3-c2nc3ccccc3[nH]2)cc2c(c1OC)OCO2` (stereo not drawn), for which the growth was 43.8% in the assay with T-47D breast; 47.8% in the assay on BT-549 breast; -32.7% (active) with MDA-MB-435 melanoma; 36.4% in the assay on SW-620 colon; 24.1% in the assay on MCF7 breast; 28.5% in the assay with HCT-116 colon. For the same compound, the values for the growth with HCC-2998 colon and in the assay with KM12 colon were 94.1% and 45.9%, respectively.
With `CCOC(=O)CC1C(COC(=O)NC)OC(n2cnc3c(NC(=O)Nc4ccccc4)ncnc32)C1O[Si](C)(C)C(C)(C)C` (stereo not drawn), the growth in the assay with T-47D breast is 29.1%; in the assay on BT-549 breast, 64.5%; in the assay on MDA-MB-435 melanoma, 49.3%; in the assay with SW-620 colon, 72.2%; in the assay on MCF7 breast it was 11.7%; in the assay with HCT-116 colon, 17.1%. For the same compound, the growth in the assay with HCC-2998 colon was -8.59% (active); in the assay on KM12 colon, 31.2%.
For the compound `CN1CCN(CC(=O)N2c3cccc4cccc(c34)N(C(=O)CN3CCN(C)CC3)C2c2cn(-c3ccccc3)nc2-c2cccc([N+](=O)[O-])c2)CC1`, the growth in the assay with T-47D breast was -75.8% (active); in the assay with BT-549 breast it was 71.2%; with MDA-MB-435 melanoma it was -42.6% (active); in the assay with SW-620 colon it was -26.4% (active); in the assay on MCF7 breast, -71.1% (active); in the assay with HCT-116 colon, -58.2% (active). The growth in the assay on HCC-2998 colon was -52.9% (active); with KM12 colon, 26%.
For the compound `COc1nc2ccc(C)cc2cc1-c1nc2c(cnn2-c2ccccc2)c(=O)[nH]1`, the growth is 81.9% in the assay with T-47D breast; 89.6% in the assay on BT-549 breast; 8.39% (active) with MDA-MB-435 melanoma; 58.5% in the assay on SW-620 colon; 50.6% in the assay with MCF7 breast; 67.2% in the assay with HCT-116 colon. The growth in the assay on HCC-2998 colon was 96.3%; with KM12 colon, 70.6%.
Consider `CCc1ccc(Oc2c(-c3ccc(OCc4ccc(Cl)cc4)cc3O)nn(C)c2C(F)(F)F)cc1`, for which the growth in the assay with T-47D breast was -8.15% (active); in the assay on BT-549 breast, -12% (active); with MDA-MB-435 melanoma, 1.36% (active); in the assay on SW-620 colon it was 7.28% (active); in the assay on MCF7 breast it was 6.53% (active); in the assay on HCT-116 colon, -62.4% (active). Besides, the growth in the assay on HCC-2998 colon is 12.8%; in the assay with KM12 colon it was -5.25% (active).
For `CCOC(=O)c1c(C)nc2c(c1N)CC(=O)N2Cc1ccc(F)cc1`, the growth is 73.2% in the assay on T-47D breast; 72.5% with BT-549 breast; 99.8% in the assay with MDA-MB-435 melanoma; 92.2% in the assay on SW-620 colon; 96.1% in the assay with MCF7 breast; 87.6% in the assay on HCT-116 colon. The growth was 103% in the assay on HCC-2998 colon and 97.7% with KM12 colon.
Consider `O=C(N/N=C/[C@H](O)[C@@H](O)[C@@H](O)[C@H](O)CO)c1ccc(NC(=O)c2cccnc2)cc1`, for which the growth was 100% in the assay on T-47D breast; 106% in the assay on BT-549 breast; 106% in the assay on MDA-MB-435 melanoma; 108% in the assay on SW-620 colon; 94.8% in the assay on MCF7 breast; 108% in the assay on HCT-116 colon. For the same compound, the results for the growth with HCC-2998 colon and in the assay on KM12 colon were 117% and 106%, respectively.
As to `CC1Cc2c(ncn3c(-c4ccc(F)cc4)nnc23)N(C)c2ccccc21` (stereo not drawn), the growth in the assay on T-47D breast was 35.1%; with BT-549 breast it was 80.1%; in the assay with MDA-MB-435 melanoma, 59.2%; with SW-620 colon, 36.2%; in the assay on MCF7 breast it was 52.2%; in the assay on HCT-116 colon, 86%. Moreover, the growth is 80.3% with HCC-2998 colon and 72.2% with KM12 colon.
With `O=c1c2cc(F)ccc2sc2c(NCCCNCCO)nc3ccccc3c12`, the growth was 22.9% in the assay with T-47D breast; 66.2% in the assay with BT-549 breast; -82.5% (active) with MDA-MB-435 melanoma; -78.3% (active) in the assay with SW-620 colon; -51.2% (active) with MCF7 breast; -94.1% (active) in the assay with HCT-116 colon. The growth in the assay with HCC-2998 colon is -90.8% (active); in the assay on KM12 colon it was -77% (active).
Regarding `O=[N+]([O-])c1ccc(Oc2nc(Nc3ccc(O[C@H]4CO[C@H]5[C@@H]4OC[C@@H]5O)c(Cl)c3)ncc2F)c(Cl)c1`, the growth in the assay on T-47D breast is 11.9%; with BT-549 breast it was 31.8%; in the assay with MDA-MB-435 melanoma, 10.9%; in the assay on SW-620 colon, 35.7%; in the assay with MCF7 breast it was 21.2%; in the assay with HCT-116 colon it was 25%. Further, the growth with HCC-2998 colon is 69.3%; in the assay with KM12 colon, 11.2%.
As for `Cc1cc(O)c(C2=NN(c3ccc(S(N)(=O)=O)cc3)C(c3ccccc3O)C2)cc1Cl` (stereo not drawn), the growth was 21.6% in the assay on T-47D breast; 99.7% in the assay on BT-549 breast; 10% in the assay on MDA-MB-435 melanoma; -0.676% (active) in the assay on SW-620 colon; 7.94% (active) in the assay with MCF7 breast; -92.9% (active) in the assay with HCT-116 colon. Moreover, the growth is -75% (active) in the assay with HCC-2998 colon and -60.4% (active) in the assay with KM12 colon.
Regarding `O=C(O)C(c1ccccc1)N1C(=O)CSC1=S` (stereo not drawn), the growth in the assay with T-47D breast was 97.7%; in the assay with BT-549 breast it was 94.2%; in the assay with MDA-MB-435 melanoma, 99.5%; in the assay with SW-620 colon it was 103%; with MCF7 breast it was 93.8%; in the assay with HCT-116 colon, 102%. Further, the growth with HCC-2998 colon is 112%; with KM12 colon, 102%.
Turning to `CCOC(=O)c1nc(Nc2ccc(C(C)=O)cc2)sc1C`, the growth with T-47D breast is 93%; in the assay on BT-549 breast, 106%; with MDA-MB-435 melanoma, 100%; in the assay with SW-620 colon it was 101%; in the assay with MCF7 breast it was 92.9%; in the assay on HCT-116 colon it was 99.8%. For the same compound, the growth is 114% in the assay on HCC-2998 colon and 101% in the assay on KM12 colon.
On to `O=C(Nn1c(NCC(=O)N2c3ccccc3Sc3ccccc32)nnc1-c1ccc(O)cc1)c1ccccc1`, for which the growth in the assay with T-47D breast was 98.9%; in the assay on BT-549 breast, 98.4%; in the assay with MDA-MB-435 melanoma, 102%; with SW-620 colon, 105%; with MCF7 breast it was 108%; in the assay on HCT-116 colon it was 91.7%. The growth is 91.9% in the assay with HCC-2998 colon and 104% in the assay on KM12 colon.
As to `Cc1ccc(-c2nc3c(c(-c4ccccc4)nn3-c3ccccc3)c(-c3ccc(O)cc3)c2C#N)cc1`, the growth in the assay on T-47D breast is 61.2%; with BT-549 breast it was 76.8%; in the assay on MDA-MB-435 melanoma, 64.5%; with SW-620 colon it was 62.8%; in the assay on MCF7 breast, 26.4%; in the assay on HCT-116 colon, 42.4%. Also, the figures for the growth in the assay with HCC-2998 colon and in the assay on KM12 colon were 95.3% and 55.9%, respectively.
Take `CN(C)CCNc1nc2ccccc2c2c(=O)c3cc(F)ccc3sc12`: the growth with T-47D breast was 66.1%; with BT-549 breast, 64.4%; with MDA-MB-435 melanoma, 1.18% (active); with SW-620 colon, -48% (active); in the assay with MCF7 breast, 34.3%; in the assay on HCT-116 colon it was -11.2% (active). Besides, the growth with HCC-2998 colon is -64.5% (active); with KM12 colon, 8.53% (active).

The record behind these values is PubChem BioAssay (NCI).
